For 1 compound, residual activity results are on record in ChEMBL document CHEMBL2218924, “A broad activity screen in support of a chemogenomic map for kinase signalling research and drug discovery” (Biochem J, 2013).

The target in assay [1] is Tyrosine-protein kinase SYK (Homo sapiens) (UniProt P43405). Particulars: at 10 µM.
Assay [2] concerns the target T1, Mitogen-activated protein kinase kinase kinase 7 (Homo sapiens) (UniProt O43318).
T1 sequence (whole entry): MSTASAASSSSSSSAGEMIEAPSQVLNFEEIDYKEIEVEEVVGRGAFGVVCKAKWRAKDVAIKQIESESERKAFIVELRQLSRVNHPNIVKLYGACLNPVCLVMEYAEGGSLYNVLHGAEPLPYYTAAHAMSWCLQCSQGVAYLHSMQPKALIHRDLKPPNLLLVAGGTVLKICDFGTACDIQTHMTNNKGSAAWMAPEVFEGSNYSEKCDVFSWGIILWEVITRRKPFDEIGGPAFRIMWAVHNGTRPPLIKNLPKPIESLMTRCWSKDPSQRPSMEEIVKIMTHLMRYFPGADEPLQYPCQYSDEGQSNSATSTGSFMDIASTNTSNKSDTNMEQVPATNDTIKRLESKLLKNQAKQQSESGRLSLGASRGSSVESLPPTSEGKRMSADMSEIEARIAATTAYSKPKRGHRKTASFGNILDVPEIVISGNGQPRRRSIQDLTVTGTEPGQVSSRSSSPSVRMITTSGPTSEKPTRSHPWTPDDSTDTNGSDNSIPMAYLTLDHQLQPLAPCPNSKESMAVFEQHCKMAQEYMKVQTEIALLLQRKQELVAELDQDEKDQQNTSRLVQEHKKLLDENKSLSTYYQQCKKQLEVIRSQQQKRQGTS
As to conditions: at 10 µM.

For assay [3], the target named is T2, Serine/threonine-protein kinase TAO3 (Homo sapiens) (UniProt Q9H2K8).
T2 sequence (whole entry): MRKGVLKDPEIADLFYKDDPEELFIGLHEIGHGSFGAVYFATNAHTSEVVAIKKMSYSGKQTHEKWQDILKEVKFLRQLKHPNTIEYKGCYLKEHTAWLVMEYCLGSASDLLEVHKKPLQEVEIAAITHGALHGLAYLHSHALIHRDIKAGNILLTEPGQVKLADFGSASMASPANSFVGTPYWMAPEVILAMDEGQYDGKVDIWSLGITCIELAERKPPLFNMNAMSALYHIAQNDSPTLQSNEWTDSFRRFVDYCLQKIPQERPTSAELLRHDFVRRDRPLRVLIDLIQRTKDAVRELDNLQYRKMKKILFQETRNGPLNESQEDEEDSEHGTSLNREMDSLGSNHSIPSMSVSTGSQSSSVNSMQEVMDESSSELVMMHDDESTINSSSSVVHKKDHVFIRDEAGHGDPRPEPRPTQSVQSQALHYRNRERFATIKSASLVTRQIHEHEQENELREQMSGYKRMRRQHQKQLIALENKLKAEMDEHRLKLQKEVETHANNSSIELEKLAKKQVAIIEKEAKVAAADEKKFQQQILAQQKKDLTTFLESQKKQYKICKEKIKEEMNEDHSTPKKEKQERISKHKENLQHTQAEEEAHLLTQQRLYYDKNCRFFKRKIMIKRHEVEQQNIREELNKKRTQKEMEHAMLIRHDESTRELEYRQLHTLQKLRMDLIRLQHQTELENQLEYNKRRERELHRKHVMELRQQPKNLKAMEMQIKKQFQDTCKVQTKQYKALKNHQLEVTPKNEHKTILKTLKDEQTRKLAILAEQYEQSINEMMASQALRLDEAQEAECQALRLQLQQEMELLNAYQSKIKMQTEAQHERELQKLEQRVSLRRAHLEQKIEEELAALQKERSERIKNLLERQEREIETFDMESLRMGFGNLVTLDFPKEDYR
Particulars: at 1 µM.

Assay [4] concerns the target T2, Serine/threonine-protein kinase TAO3 (Homo sapiens). Particulars: at 10 µM.
The target of assay [5] is T3, Serine/threonine-protein kinase TBK1 (Homo sapiens) (UniProt Q9UHD2).
T3 sequence (whole entry): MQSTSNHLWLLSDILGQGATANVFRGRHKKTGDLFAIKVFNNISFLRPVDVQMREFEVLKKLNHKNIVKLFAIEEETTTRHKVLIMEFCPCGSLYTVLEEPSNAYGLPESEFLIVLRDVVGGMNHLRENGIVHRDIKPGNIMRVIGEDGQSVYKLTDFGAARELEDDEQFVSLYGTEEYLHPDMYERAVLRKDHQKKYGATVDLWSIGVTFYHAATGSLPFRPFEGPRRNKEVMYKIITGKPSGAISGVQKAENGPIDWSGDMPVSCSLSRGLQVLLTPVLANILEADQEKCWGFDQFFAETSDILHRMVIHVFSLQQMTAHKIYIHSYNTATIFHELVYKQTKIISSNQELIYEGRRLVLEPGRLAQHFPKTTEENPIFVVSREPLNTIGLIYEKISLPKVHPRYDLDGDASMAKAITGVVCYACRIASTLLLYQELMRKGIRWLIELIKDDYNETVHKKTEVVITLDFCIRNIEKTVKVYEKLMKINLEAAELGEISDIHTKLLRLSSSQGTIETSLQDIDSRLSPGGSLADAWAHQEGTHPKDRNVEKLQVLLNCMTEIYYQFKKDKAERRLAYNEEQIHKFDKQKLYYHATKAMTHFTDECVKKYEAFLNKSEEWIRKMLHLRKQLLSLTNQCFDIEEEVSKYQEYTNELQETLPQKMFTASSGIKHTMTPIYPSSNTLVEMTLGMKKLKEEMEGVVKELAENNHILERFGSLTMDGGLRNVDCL
Particulars: at 1 µM.

The target in assay [6] is T3, Serine/threonine-protein kinase TBK1 (Homo sapiens). As to conditions: at 10 µM.
The target in assay [7] is T4, TGF-beta receptor type-1 (Homo sapiens) (UniProt P36897).
T4 sequence (whole entry): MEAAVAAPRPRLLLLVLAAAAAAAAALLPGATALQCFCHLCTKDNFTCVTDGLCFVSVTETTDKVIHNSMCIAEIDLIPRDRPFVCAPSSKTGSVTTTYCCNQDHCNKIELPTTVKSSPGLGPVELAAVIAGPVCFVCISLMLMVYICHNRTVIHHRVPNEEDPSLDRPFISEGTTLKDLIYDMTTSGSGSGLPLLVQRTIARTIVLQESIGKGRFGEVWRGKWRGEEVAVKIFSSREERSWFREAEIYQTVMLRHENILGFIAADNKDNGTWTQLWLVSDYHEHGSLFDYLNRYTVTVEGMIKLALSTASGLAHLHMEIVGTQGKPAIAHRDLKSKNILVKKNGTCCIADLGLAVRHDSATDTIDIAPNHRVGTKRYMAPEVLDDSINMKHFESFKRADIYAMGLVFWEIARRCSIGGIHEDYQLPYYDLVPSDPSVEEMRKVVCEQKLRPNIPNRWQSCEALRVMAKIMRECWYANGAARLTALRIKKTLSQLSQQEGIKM
As to conditions: at 1 µM.

Assay [8] has as its target T4, TGF-beta receptor type-1 (Homo sapiens). As to conditions: at 10 µM.
In assay [9] the target is T5, Inhibitor of nuclear factor kappa-B kinase subunit alpha (Homo sapiens) (UniProt O15111).
T5 sequence (whole entry): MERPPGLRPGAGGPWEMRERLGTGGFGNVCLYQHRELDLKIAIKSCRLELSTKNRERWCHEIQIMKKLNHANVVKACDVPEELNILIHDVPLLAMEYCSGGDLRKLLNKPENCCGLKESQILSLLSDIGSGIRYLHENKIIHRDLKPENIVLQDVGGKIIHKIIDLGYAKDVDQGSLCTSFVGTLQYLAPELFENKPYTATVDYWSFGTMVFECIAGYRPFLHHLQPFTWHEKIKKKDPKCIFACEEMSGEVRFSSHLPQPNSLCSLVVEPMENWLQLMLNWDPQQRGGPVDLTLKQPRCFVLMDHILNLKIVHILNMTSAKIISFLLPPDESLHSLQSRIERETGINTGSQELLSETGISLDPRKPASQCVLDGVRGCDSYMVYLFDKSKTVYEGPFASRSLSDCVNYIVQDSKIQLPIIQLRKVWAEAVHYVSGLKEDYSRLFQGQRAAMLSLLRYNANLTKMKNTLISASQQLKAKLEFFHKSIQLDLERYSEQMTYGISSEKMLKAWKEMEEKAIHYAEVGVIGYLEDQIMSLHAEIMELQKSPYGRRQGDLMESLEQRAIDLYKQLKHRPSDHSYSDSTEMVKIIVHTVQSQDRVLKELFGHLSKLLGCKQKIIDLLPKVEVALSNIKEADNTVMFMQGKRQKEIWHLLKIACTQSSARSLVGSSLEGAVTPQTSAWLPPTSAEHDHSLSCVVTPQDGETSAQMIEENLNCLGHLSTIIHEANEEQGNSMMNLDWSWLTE
Particulars: at 1 µM.

For assay [10], the target named is T5, Inhibitor of nuclear factor kappa-B kinase subunit alpha (Homo sapiens). Particulars: at 10 µM.
Assay [11] deals with T6, Inhibitor of nuclear factor kappa-B kinase subunit beta (Homo sapiens) (UniProt O14920).
T6 sequence (whole entry): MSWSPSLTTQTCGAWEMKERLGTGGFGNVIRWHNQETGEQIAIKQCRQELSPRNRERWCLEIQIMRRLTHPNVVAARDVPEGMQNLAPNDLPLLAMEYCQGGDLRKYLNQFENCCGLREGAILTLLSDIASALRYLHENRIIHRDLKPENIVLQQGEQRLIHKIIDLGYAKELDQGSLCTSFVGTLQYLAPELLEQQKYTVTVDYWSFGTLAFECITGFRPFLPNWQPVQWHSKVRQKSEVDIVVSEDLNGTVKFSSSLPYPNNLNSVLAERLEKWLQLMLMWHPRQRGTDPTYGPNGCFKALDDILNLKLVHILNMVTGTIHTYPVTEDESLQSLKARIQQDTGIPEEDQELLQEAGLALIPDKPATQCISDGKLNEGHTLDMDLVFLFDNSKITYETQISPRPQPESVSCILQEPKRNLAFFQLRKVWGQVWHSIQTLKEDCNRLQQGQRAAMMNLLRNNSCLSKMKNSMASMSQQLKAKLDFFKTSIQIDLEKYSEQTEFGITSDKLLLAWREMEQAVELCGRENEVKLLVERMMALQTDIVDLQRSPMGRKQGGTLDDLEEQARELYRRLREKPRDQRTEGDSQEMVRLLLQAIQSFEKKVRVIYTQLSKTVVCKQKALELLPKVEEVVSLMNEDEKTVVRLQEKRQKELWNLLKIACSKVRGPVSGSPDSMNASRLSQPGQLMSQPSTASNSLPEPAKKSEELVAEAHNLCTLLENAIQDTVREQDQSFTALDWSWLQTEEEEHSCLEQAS
Particulars: at 1 µM.

Assay [12] addresses T6, Inhibitor of nuclear factor kappa-B kinase subunit beta (Homo sapiens). Particulars: at 10 µM.
Assay [13] concerns the target Insulin receptor (Homo sapiens) (UniProt P06213). As to conditions: at 1 µM.

Chain of Insulin receptor (Homo sapiens) (P06213 28-758 limits assumed): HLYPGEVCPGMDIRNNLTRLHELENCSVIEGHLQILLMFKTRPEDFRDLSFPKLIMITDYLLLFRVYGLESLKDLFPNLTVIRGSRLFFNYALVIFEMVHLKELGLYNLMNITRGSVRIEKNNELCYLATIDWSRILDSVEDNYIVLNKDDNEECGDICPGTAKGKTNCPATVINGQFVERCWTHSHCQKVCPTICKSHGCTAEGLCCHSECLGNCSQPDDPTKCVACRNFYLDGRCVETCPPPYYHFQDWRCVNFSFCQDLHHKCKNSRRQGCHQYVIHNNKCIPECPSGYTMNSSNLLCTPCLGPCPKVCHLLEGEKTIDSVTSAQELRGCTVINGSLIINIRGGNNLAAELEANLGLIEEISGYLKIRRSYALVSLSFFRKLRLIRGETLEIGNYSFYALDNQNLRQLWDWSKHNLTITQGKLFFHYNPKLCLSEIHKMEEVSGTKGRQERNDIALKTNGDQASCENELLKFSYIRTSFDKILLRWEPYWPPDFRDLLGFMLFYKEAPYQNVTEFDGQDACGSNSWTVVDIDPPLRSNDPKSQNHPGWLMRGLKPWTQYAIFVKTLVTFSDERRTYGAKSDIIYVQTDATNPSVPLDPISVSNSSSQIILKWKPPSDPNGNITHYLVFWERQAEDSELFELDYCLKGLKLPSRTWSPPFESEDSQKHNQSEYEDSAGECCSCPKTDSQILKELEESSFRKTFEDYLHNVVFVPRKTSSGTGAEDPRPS
Chain of Insulin receptor (Homo sapiens) (P06213 763-1382 limits assumed): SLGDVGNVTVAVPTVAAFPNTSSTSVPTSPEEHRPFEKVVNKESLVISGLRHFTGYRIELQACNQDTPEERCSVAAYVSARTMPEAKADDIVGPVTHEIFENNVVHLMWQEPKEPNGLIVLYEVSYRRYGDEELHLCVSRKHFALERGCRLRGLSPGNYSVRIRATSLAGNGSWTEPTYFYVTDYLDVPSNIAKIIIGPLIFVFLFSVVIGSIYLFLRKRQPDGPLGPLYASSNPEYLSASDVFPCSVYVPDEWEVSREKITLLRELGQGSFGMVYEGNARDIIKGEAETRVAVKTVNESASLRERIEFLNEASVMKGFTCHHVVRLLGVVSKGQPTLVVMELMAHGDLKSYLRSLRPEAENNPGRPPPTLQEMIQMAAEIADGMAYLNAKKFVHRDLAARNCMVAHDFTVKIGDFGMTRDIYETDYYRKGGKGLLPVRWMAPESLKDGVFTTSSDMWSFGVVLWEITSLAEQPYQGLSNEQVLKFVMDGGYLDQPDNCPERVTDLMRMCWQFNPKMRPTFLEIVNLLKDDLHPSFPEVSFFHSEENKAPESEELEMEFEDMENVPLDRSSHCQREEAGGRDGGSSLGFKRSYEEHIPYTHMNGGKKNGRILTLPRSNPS

Take `N#Cc1cnc2cnc(NCc3cccnc3)cc2c1Nc1ccc(F)c(Cl)c1`: the residual activity in [1] was 2%; in [2], 87%; in [3], 18%; in assay [4] it was 7%; in assay [5] it was 5%; in [6], 2%. Also, the residual activity was 126% in assay [7]; 123% in [8]; 74% in assay [9]; 58% in assay [10]; 84% in assay [11]; 74% in assay [12]. The residual activity in assay [13] is 136%.
